Results on 40 compounds are retold here after PubChem BioAssay (NCATS).

Inconclusive results are not listed. Entries that show only a call come without a potency. Active and inactive are the calls of the source. Calls follow the shape of the dose curve; as a rule, active = well fitted inhibition curve with a large enough effect; inconclusive = small, poorly fitted or top-dose-only effect; inactive = no such curve, though single readings can be large or run the other way. Where a SMILES comes first, the peptide text is derived from it. [ ]: non-standard residue; d: D form.
Potency is read from the fitted curve at half-maximal effect.

This assay is described as follows: Primary fluorescence-based thiol-reactive (MSTI) qHTS assay for identification of artifact compounds. (AID 1845221). Also: nearly all actives have a fitted effect of over 65% in size.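 As to activity change, negative = thiol reactive: thiol-reactive compounds lower the probe fluorescence signal.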 The conditions noted are these: MSTI thiol-reactivity probe, 1 h; series mostly up to 53.8 µM. The gist of the method: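 Curve-fitted percent inhibition (4-parameter Hill) derived from fluorescence, Ex 525/Em 598 nm, scaled with Acetyl-MSTI and MSTI; 1 h incubation at room temperature.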
For `C/C1=C\C[C@H](O[C@@H]2O[C@H](CO)[C@@H](O)[C@H](O)[C@H]2O)/C(C)=C/[C@H]2OC(=O)[C@H](C)[C@@H]2CC1`, the Potency is 7.33 µM (active). For the compound `c1ccc(C(OC2CCN(CCCc3nn[nH]n3)CC2)c2ccccc2)cc1`, the Potency entry is “inactive”.

For the compound `C[C@@H]1CC[C@]2(C(=O)O)CC[C@]3(C)C(=CCC4[C@]5(C)C(CC[C@]43C)C(C)(C)[C@@H](O)[C@H](O)[C@@H]5O)C2[C@]1(C)O` (stereo not given in full), the Potency entry is “inactive”. With `C/C=C/C1=CC2=CC(=O)C(C)(O)C(OC(=O)c3c(C)cc(O)cc3O)C2CO1` (stereo not given), the Potency entry was “inactive”. On the same count and under the same terms, the figure for `CCC(C)/C=C(C)/C=C/C1=CC2=C(Cl)C(=O)C(C)(OC(C)=O)C(=O)C2=CN1CCCC(=O)O` (stereo not given) is 0.367 µM (active); for `C[C@]12C=CC(=O)C=C1CC[C@@H]1[C@@H]2[C@@H](O)C[C@@]2(C)[C@H]1CC[C@]2(O)C(=O)COC(=O)CCC(=O)O` it is “inactive”; for `CCC(C)/C=C(C)/C=C/C1=CC2=C(Cl)C(=O)C(C)(OC(C)=O)C(=O)C2=CN1C1CCCCN(C(CCC(N)=O)C(=O)O)C1=O` (stereo not given) it is 0.446 µM (active).

On to `CC(=O)O[C@@H]1C[C@]2(C)[C@@]3(CCC4[C@@]5(C)CC[C@H](O[C@@H]6O[C@H](C(=O)O)[C@@H](O)[C@H](O[C@@H]7O[C@H](CO)[C@H](O)[C@H](O)[C@H]7O[C@@H]7O[C@@H](C)[C@H](O)[C@@H](O)[C@H]7O[C@@H]7OC[C@](O)(CO)[C@H]7O)[C@H]6O[C@@H]6O[C@H](CO)[C@H](O)[C@H](O)[C@H]6O)C(C)(C)C5CC[C@]42C)O[C@@H](O)[C@]12C3CC(C)(C)[C@@H](OC(=O)/C=C/c1ccc(O)c(O)c1)[C@@H]2OC(=O)/C=C/c1ccccc1` (stereo not given in full), for which the activity change, negative = thiol reactive was 97% [at 11.5 µM] (inactive). For the compound `C=C1CCC2(OC1)OC1CC3C4CC=C5CC(O)CC(O[C@@H]6OC[C@@H](O)[C@H](O)[C@H]6O)C5(C)C4CCC3(C)C1(O)C2C` (stereo not given in full), the Potency entry is “inactive”. Same read-out and setting: the result for `CC1CCCC2OC2C(=O)c2c(O)cc(O)cc2CC(=O)O1` (stereo not given) reads 8.44 µM (active); that for `CC(=O)OC1C(O)C(C)=C(CCC(C)CC(=O)O)C2(C)CCCC(C)(C)C12` (stereo not given), “inactive”; that for `C[C@]12CCC(=O)C=C1[C@@H](O)C[C@@H]1[C@@H]2[C@@H](O)C[C@@]2(C)[C@H]1CC[C@]2(O)C(=O)CO`, “inactive”. Same read-out and setting: the result for `CO[C@@H](Cc1ccc(OCCc2nc(-c3ccccc3)oc2C)c2ccsc12)C(=O)O` reads “inactive”. `CC(=O)N[C@H]1[C@H](O[C@H]2CC[C@@]3(C)C(CC[C@]4(C)C3CC=C3C5CC(C)(C)CC[C@]5(C(=O)O)[C@H](O[C@@H]5O[C@H](CO)[C@@H](O)[C@H](O)[C@H]5O)C[C@]34C)C2(C)C)O[C@H](CO[C@@H]2OC[C@H](O)[C@H](O)[C@H]2O[C@@H]2OC[C@@H](O)[C@H](O)[C@H]2O)[C@@H](O)[C@@H]1O` (stereo not given in full): the activity change, negative = thiol reactive is -21.6% [at 11.5 µM] (inactive). With `CC(=O)O[C@H]1C[C@@H]2[C@]3(CC[C@]4(C)[C@@H](C5(C)CCC(C(C)(C)O)O5)[C@@H](O)C[C@@]24C)C[C@@]32CC[C@H](O[C@@H]3OC[C@@H](O)[C@H](O)[C@H]3O)C(C)(C)[C@H]12` (stereo not given in full), the Potency result was “inactive”. On to `C=C[C@](C)(CC/C=C(\C)C(=O)O)O[C@@H]1OC[C@H](O)[C@H](O)[C@H]1O`, for which the Potency was 7.36 µM (active).

As for `O=C(O)C[C@H]1CCC(=O)[C@@H]1C/C=C\CCOC1OC(CO)C(O)C(O)C1O` (stereo not given in full), the Potency was 7.36 µM (active).

In the case of `CC(C(=O)O)C1CCC2(C)C3C(=O)C=C4C(CCC(=O)C4(C)C)C3(C)CCC12C` (stereo not given), the Potency result was “inactive”. Same read-out and setting: the result for `COc1ccc(C(=O)O[C@H]2CC(C)=CC[C@@]3(C)[C@@H](OC(C)=O)C[C@@](O)(C(C)C)[C@H]23)cc1` reads “inactive”; that for `c1nc(NC2CCCCCC2)c2cc(CNC[C@H]3CCCO3)sc2n1`, “inactive”; that for `CCC[C@@H]1C[C@@H](C(=O)N[C@H](C(C)Cl)[C@H]2O[C@H](SC)[C@H](O)[C@@H](O)[C@H]2O)N(C)C1` (stereo not given in full), “inactive”. Regarding `CC1CCC2C(C)(C)C(O)CCC2(C)C12Cc1c(O)cc3c(c1O2)CN(C(CCC(N)=O)C(=O)O)C3=O` (stereo not given), the Potency entry was “inactive”. As to `O=C(c1ccc(F)cc1)C1CCN(CCn2c(=O)nc3n(c2=O)CCCC3)CC1`, the Potency entry is “inactive”. `C=CC(C)(O)CC/C=C(/C)C(=O)OC1C(OC2OCC(OC3OC(CO)C(O)C(O)C3O)C(OC3OCC(O)C(OC4OC(C)C(O)C(O)C4O)C3O)C2O)COC(OC(=O)C23CCC(C)(C)CC2C2=CCC4C5(C)CCC(OC6OC(CO)C(OC7OC(CO)C(O)C(OC8OCC(O)C(O)C8O)C7O)C(O)C6O)C(C)(C)C5CCC4(C)C2(C)CC3O)C1O` (stereo not given): the activity change, negative = thiol reactive is 146% [at 6.41 µM] (inactive). Still for that read-out and setting: the result for `C[C@@H]1O[C@@H](O[C@H]2[C@H](O[C@H]3CC[C@@]4(C)C(CC[C@]5(C)C4CC=C4C6CC(C)(C)CC[C@]6(C(=O)O[C@@H]6O[C@H](CO[C@@H]7O[C@H](CO)[C@@H](O[C@@H]8O[C@@H](C)[C@H](O)[C@@H](O)[C@H]8O)[C@H](O)[C@H]7O)[C@@H](O)[C@H](O)[C@H]6O)CC[C@]45C)[C@]3(C)CO)OC[C@H](O)[C@@H]2O)[C@H](O)[C@H](O)[C@H]1O` (stereo not given in full) reads 181% [at 11.5 µM] (inactive). For `COc1c(C)c(OCC=C(C)C)cc2c1C(=O)NC2=O`, the Potency result was “inactive”. Same read-out and setting: the entry for `CC(=O)N[C@H](Cc1ccc(O)cc1)C(=O)N[C@H](CCCN=C(N)N)C(=O)N[C@H](Cc1ccccc1)C(N)=O` (Ac-[dY]-[dR]-[dF]-NH2) is “inactive”. The same measure, in the same setting: the entry for `CCS(=O)(=O)N1CCC([C@@H](C)n2c(C)c(C(=O)NCc3c(OC)cc(C)[nH]c3=O)c3ccccc32)CC1` is “inactive”; for `C/C=C/C=C/C=C/C(=O)O[C@@H]1[C@@H](OC)C2=C(C(=O)N(C(C)C(=O)O)C2)[C@@]2(C)CCCC(C)(C)[C@H]12` (stereo not given in full) it is “inactive”; for `O=C(O)c1cc(O[C@@H]2O[C@H](CO[C@@H]3OC[C@@H](O)[C@H](O)[C@H]3O)[C@@H](O)[C@H](O)[C@H]2O)c2ccccc2c1O` it is 3.67 µM (active). With `C[C@@H]1O[C@@H](O[C@H]2[C@H](OC(=O)[C@]34CCC(C)(C)C[C@H]3C3=CCC5[C@@]6(C)C[C@H](O)[C@H](O[C@@H]7O[C@H](CO)[C@@H](O[C@@H]8O[C@H](CO)[C@@H](O)[C@H](O)[C@H]8O)[C@H](O)[C@H]7O)[C@@](C)(CO)C6[C@H](O)C[C@@]5(C)[C@]3(C)C[C@H]4O)OC[C@H](O)[C@@H]2O)[C@H](O)[C@H](O)[C@H]1O[C@@H]1OC[C@@H](O)[C@H](O[C@@H]2OC[C@](O)(CO)[C@H]2O)[C@H]1O` (stereo not given in full), the activity change, negative = thiol reactive is -12.6% [at 11.5 µM] (inactive). In the case of `CC(=C/C(=O)O)/C=C/[C@]1(O)[C@@]2(C)CO[C@]1(C)C[C@H](O[C@@H]1O[C@H](CO)[C@@H](O)[C@H](O)[C@H]1O)C2`, the Potency was 9.22 µM (active). The same measure, in the same setting: the result for `c1ccc(Cc2ncc3c(n2)CCNCC3)cc1` reads “inactive”; that for `C/C=C/C=C/C=C/C(=O)O[C@@H]1C=C(CO)C(O)(C(=O)O)[C@@]2(C)CCCC(C)(C)[C@H]12` (stereo not given in full), “inactive”; that for `COc1cc([C@H]2OC[C@]3(OC(C)=O)[C@@H](c4ccc(O[C@@H]5O[C@H](CO)[C@@H](O)[C@H](O)[C@H]5O)c(OC)c4)OC[C@H]23)ccc1O`, “inactive”. Same read-out and setting: the result for `Cc1nnc(C(C)C)n1C1CC2CCC(C1)N2CC[C@H](NC(=O)C1CCC(F)(F)CC1)c1ccccc1` (stereo not given in full) reads “inactive”. For the compound `CC1(C)CCC2(C(=O)OC3OC(COC4OC(CO)C(O)C(O)C4O)C(O)C(O)C3O)CCC3(C)C(=CCC4C5(C)CCC(O)C(C)(C(=O)O)C5CCC43C)C2C1O` (stereo not given), the activity change, negative = thiol reactive is 16.4% [at 11.5 µM] (inactive).

On to `C[C@@H]1O[C@@H](O[C@H]2[C@H](O)[C@@H](C(=O)O)O[C@@H](O[C@H]3CC[C@@]4(C)C(CC[C@]5(C)C4CC=C4C6CC(C)(C)CC[C@]6(C(=O)O)CC[C@]45C)C3(C)C)[C@@H]2O[C@@H]2O[C@H](CO)[C@@H](O)[C@H](O)[C@H]2O)[C@H](O)[C@H](O)[C@H]1O` (stereo not given in full), for which the activity change, negative = thiol reactive was 296% [at 11.5 µM] (inactive). With `O=C(NCC(=O)N1CC[C@H](NC2CCC(O)(c3ccc(-c4ncccn4)cn3)CC2)C1)c1cccc(C(F)(F)F)c1` (stereo not given in full), the Potency entry is “inactive”. Same read-out and setting: the result for `CCOC(=O)[C@H](CCc1ccccc1)N[C@@H](C)C(=O)N1C2CCCCC2C[C@H]1C(=O)O` (stereo not given in full) reads “inactive”.
